{
  "source": "PubChem BioAssay AID1851",
  "about": "(National Center for Advancing Translational Sciences (NCATS), 2009)",
  "note": "Several values for one entry are separate records, joined by “and”; a condition that tells them apart may be missing. Equal entries are not always repeated. Among all 16,000 compounds or so, about 4,000 (25%) were called active. Inconclusive results (about 26%) are left out. Only a sample is shown. Values without a mark were called inactive. The call rests on the fitted dose curve; in most records, active means well fitted curve in the direction sought with a large enough effect; inconclusive means small, poorly fitted or top-dose-only effect, or effect the other way; inactive means no such curve, though single readings can be large or run the other way. On the % scale 0 is the no-effect control and ±100 the full control effect.",
  "data": [
    {"molecular_target": "Cytochrome P450 2C9 (Homo sapiens) (UniProt P11712)", "sequence (P11712 whole entry, looked up)": "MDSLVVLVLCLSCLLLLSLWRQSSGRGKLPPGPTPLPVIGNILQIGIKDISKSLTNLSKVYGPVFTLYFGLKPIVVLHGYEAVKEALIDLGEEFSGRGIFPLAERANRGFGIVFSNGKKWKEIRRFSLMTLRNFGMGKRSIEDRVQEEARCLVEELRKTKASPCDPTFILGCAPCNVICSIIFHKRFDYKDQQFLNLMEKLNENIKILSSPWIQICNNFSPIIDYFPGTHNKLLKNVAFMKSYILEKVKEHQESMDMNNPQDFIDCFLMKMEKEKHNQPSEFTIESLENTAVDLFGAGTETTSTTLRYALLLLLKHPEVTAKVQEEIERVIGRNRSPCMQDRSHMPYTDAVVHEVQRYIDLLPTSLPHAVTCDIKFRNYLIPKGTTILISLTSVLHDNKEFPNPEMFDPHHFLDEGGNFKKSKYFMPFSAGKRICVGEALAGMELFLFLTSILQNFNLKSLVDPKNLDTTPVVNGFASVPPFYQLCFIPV", "test": "Cytochrome panel assay with activity outcomes", "conditions": "recombinant CYP, pro-luciferin dealkylation, luminescence, p450-cyp2c9; series mostly up to 57.1 µM; activity, negative = inhibition: at the top concentration", "values": [
      {"smiles": "COc1ccc(O[C@H]2C=C[C@@H](c3ccccc3)O[C@H]2COC(=O)CC/C(C)=N/O[C@@H]2O[C@H](COC(C)=O)[C@H](OC(C)=O)[C@H](OC(C)=O)[C@H]2OC(C)=O)cc1", "activity, negative = inhibition": "-25.6% [at 11.4 µM]"},
      {"smiles": "CO[C@H]1COC(=O)[C@H](C)COC(=O)C/C=C\\[C@@H](C)[C@H](OC)COC(=O)C/C=C\\[C@@H]1C", "activity, negative = inhibition": "8.36% [at 11.4 µM]"},
      {"smiles": "CCn1c2ccccc2c2cc(NC(=O)C/C(C)=N/NC(=O)c3ccccc3N)ccc21", "AC50": "35.5 µM (active)"},
      {"smiles": "Clc1ccc(/C=N/Nc2nnc(-c3ncc[nH]3)c3ccccc23)cc1", "AC50": "5.01 µM (active)"},
      {"smiles": "COC(=O)C1=C(CSc2nncn2C)NC(=O)NC1c1ccc(F)cc1", "note": "(configuration not stated)", "activity, negative = inhibition": "-23.8%"},
      {"smiles": "Cc1ccccc1Cn1cnc2c(cnn2C(C)(C)C)c1=O", "AC50": "15.8 µM (active)"},
      {"smiles": "CSc1ccc(CNc2ccc(Cl)cc2)cc1", "AC50": "6.31 µM (active)"},
      {"smiles": "CN(C)Cc1ccccc1-c1ccc2ncnc(N(C)Cc3ccco3)c2c1", "activity, negative = inhibition": "-5.32% [at 2.29 µM]"},
      {"smiles": "O=c1c2ccccc2sc2c(CO)ccc(NCCN3CCCCC3)c12", "activity, negative = inhibition": "17.3% [at 11.4 µM]"},
      {"smiles": "N#Cc1cccc(NC(=O)N2CCCC3(CCN(C(=O)c4ccco4)CC3)C2)c1", "AC50": "3.98 µM (active)"},
      {"smiles": "CNC(=O)C(=O)NCCc1ccc(Cl)cc1", "activity, negative = inhibition": "-16.9%"},
      {"smiles": "COC(=O)C/C=C\\[C@@H](C)[C@@H](/C=N\\O[C@@H](C)c1cn([C@H](CO)Cc2ccccc2)nn1)OC", "activity, negative = inhibition": "-11.4% [at 11.4 µM] and -9% [at 11.4 µM]"},
      {"smiles": "CC(C)=NOCc1cccc(-c2cc(-c3ccccc3)no2)c1", "AC50": "3.98 µM (active)"},
      {"smiles": "CC(=O)[C@H]1CC[C@H]2[C@@H]3C=CC4=CC(=O)CC[C@@]4(C)[C@H]3CC[C@]12C", "activity, negative = inhibition": "-25% [at 25.6 µM]"},
      {"smiles": "CO/N=C(\\C)CCN1CCCCc2nc(C)c(C)cc21", "activity, negative = inhibition": "8.57% [at 11.4 µM]"},
      {"smiles": "COC(=O)[C@@H]1CC[C@H](C)[C@@H](c2ccc(C)cc2)N1C(=O)c1ccc(/C=N\\O[C@@H](C)c2cn([C@H](CO)Cc3ccccc3)nn2)cc1", "AC50": "3.16 µM (active) and 2.51 µM (active)"},
      {"smiles": "Cc1ccccc1NC(=S)NC(=O)c1cc(-c2ccccc2)nc2ccccc12", "AC50": "3.55 µM (active)"},
      {"smiles": "COc1ccccc1-c1nc(N2CCOCC2)c2ccccc2n1", "activity, negative = inhibition": "8.77% [at 2.29 µM]"},
      {"smiles": "O=C(O)c1cc(C(=O)C(=O)c2cc(C(=O)O)c(O)c3ccccc23)c2ccccc2c1O", "AC50": "0.316 µM (active)"},
      {"smiles": "Cc1cn([C@H]2C[C@H](O)[C@@H](COC(N)=O)O2)c(=O)[nH]c1=O", "activity, negative = inhibition": "18.3% [at 11.4 µM]"},
      {"smiles": "C=CCSc1nc2c(sc3nc(C)cc(C)c32)c(=O)[nH]1", "AC50": "7.94 µM (active)"},
      {"smiles": "CC(C)(C)N1C(=O)[C@H]2[C@@H]3[C@H](O)C=CC(=O)[C@H]3CC[C@H]2C1=O", "activity, negative = inhibition": "3.18% [at 11.4 µM]"},
      {"smiles": "CCOC(=O)N/N=C1/C[C@@H](O)[C@@H](O)[C@@H]2[C@@H]3C(=O)N(Cc4ccccc4)C(=O)[C@H]3CC[C@H]12", "activity, negative = inhibition": "-12.9% [at 11.4 µM]"},
      {"smiles": "C[C@H](CN(C)C)C(=O)c1ccccc1C(=O)O", "activity, negative = inhibition": "4.19% [at 11.4 µM]"},
      {"smiles": "Cn1c(N)c(N=Nc2ccc(S(N)(=O)=O)cc2)c(=O)n(C)c1=O", "activity, negative = inhibition": "5.29% [at 11.4 µM]"},
      {"smiles": "Cc1ccccc1-c1nc(-n2ccnc2)c2ccccc2n1", "activity, negative = inhibition": "-7.55% [at 2.29 µM]"},
      {"smiles": "Cc1onc(-c2ccccc2)c1C(=O)NCCc1c[nH]c2ccccc12", "AC50": "3.98 µM (active)"},
      {"smiles": "Cc1cccc(C)c1NC(=O)Nc1ccc(S(N)(=O)=O)cc1", "activity, negative = inhibition": "-4.33% [at 11.4 µM]"},
      {"smiles": "Cc1c(NC(=O)CN2CCN(c3ccccc3)CC2)c(=O)n(-c2ccccc2)n1C", "activity, negative = inhibition": "-21.7%"},
      {"smiles": "COc1cccc(N(CC(=O)Nc2cccc(C(C)=O)c2)S(C)(=O)=O)c1", "AC50": "25.1 µM (active)"},
      {"smiles": "CNCCc1ccccn1", "activity, negative = inhibition": "3.59% [at 25.6 µM]"},
      {"smiles": "COc1ccccc1N1CCN(c2nc(-c3ccccc3)cc(C(F)(F)F)n2)CC1", "AC50": "5.62 µM (active)"},
      {"smiles": "O=c1cnc2cnc(Oc3cccc(Cl)c3)nc2n1Cc1ccc(F)cc1", "AC50": "7.94 µM (active)"},
      {"smiles": "CC(=O)c1sc(N)c(C(=O)OC(C)C)c1C", "AC50": "10 µM (active)"},
      {"smiles": "CCCCCCCCCCCC1=C(O)C(=O)C=C(O)C1=O", "activity, negative = inhibition": "1.23%"},
      {"smiles": "CCc1c2c(nc3c(C(C)C)cccc13)-c1cccc(=O)n1C2", "AC50": "15.8 µM (active)"},
      {"smiles": "CCOC(=O)c1c2c(n3ccccc13)C(=O)c1ccccc1C2=O", "activity, negative = inhibition": "-20.1% [at 11.4 µM]"},
      {"smiles": "CC(C)(CO)Cc1cc(C(C)(C)C)c(O)c(C(C)(C)C)c1", "activity, negative = inhibition": "-29%"},
      {"smiles": "Cn1cc(-c2nc3cnc(N4CCNCC4)nc3n(-c3ccccc3)c2=O)c2ccccc21", "activity, negative = inhibition": "-8.65%"},
      {"smiles": "Cc1nc2cncnc2n(Cc2ccccc2)c1=O", "AC50": "15.8 µM (active)"},
      {"smiles": "COCCNc1nc(-c2c(C)noc2C)nc2ccccc12", "activity, negative = inhibition": "15% [at 2.29 µM]"},
      {"smiles": "Cn1c(=O)c2c(nc(N/N=C\\c3ccccc3C(=O)O)n2C)n(C)c1=O", "activity, negative = inhibition": "7.56% [at 11.4 µM]"},
      {"smiles": "O=C(Nc1ccccc1N1CCN(C(=O)c2ccccc2)CC1)c1cc(Br)ccc1Cl", "AC50": "2.51 µM (active)"},
      {"smiles": "CCCC[C@@H]1C[C@H]1C(NC(=O)c1ccc(-c2ccccc2)cc1)c1ccc(-c2ccccc2)cc1", "note": "(some centres not stated)", "activity, negative = inhibition": "8.19%"},
      {"smiles": "CO[C@H]1COC(=O)CCC[C@@H](C)[C@H](OC)COC(=O)[C@@H](C)NC(=O)C/C=C\\[C@@H]1C", "activity, negative = inhibition": "-11.7% [at 11.4 µM]"},
      {"smiles": "O=C(O)COc1c(Cl)cc(Cl)c2cccnc12", "activity, negative = inhibition": "15.5% [at 11.4 µM]"},
      {"smiles": "CN=C(NC#N)NCCSC[C@H]1N=CN=C1C", "activity, negative = inhibition": "-19.2% [at 25.6 µM]"},
      {"smiles": "C#CCCCO/N=C1/C[C@@H](O)[C@@H](O)[C@@H]2[C@@H]3C(=O)N(C[C@@H]4CCCO4)C(=O)[C@H]3CC[C@H]12", "activity, negative = inhibition": "-17.1% [at 11.4 µM]"},
      {"smiles": "c1cncc(-c2cc(NCc3cccs3)ncn2)c1", "activity, negative = inhibition": "-6.08% [at 2.29 µM]"},
      {"smiles": "COc1ccccc1-c1nccc(NCc2ccccc2)n1", "activity, negative = inhibition": "4.32% [at 2.29 µM]"},
      {"smiles": "CN1CCC[C@@H]1CCO[C@](C)(c1ccccc1)c1ccc(Cl)cc1", "activity, negative = inhibition": "2.58% [at 25.6 µM]"},
      {"smiles": "COc1ccc(Oc2ncc3nc(-c4cccs4)c(=O)n(Cc4cccc(OC)c4)c3n2)cc1", "AC50": "1 µM (active)"}
    ]}
  ]
}
